# Results taken from article PMC7862700, “An all-to-all approach to the identification of sequence-specific readers for epigenetic DNA modifications on cytosine”.
# Legend:
# Test in all cases: DAPPL (digital affinity profiling via proximity ligation, sequencing); 10 mM Tris-HCl pH 7.5, 50 mM NaCl, 1 mM DTT, 4% glycerol, room temperature, 30 min; GST-TFs on glutathione beads, 16-mer random dsDNA library, 0.1% formaldehyde crosslink after washing; high values mean tight binding
# FLI1 = biological target: T1, FLI1 (Homo sapiens, UniProt Q01543 1-452); settings: protein: recombinant; tags: N-terminal GST; dsDNA, one strand shown
# T1 sequence: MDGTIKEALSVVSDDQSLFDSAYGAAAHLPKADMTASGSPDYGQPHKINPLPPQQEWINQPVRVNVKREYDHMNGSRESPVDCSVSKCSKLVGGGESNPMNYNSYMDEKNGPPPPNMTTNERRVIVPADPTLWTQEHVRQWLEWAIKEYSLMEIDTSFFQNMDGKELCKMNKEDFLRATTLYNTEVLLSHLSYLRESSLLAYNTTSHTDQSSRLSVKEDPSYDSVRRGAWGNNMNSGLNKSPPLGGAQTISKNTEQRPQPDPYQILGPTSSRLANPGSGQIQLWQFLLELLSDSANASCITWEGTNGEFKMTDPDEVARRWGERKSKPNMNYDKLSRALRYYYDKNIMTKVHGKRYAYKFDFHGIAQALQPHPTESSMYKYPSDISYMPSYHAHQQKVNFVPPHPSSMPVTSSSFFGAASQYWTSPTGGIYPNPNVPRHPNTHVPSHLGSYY
# Outline: (§1)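 The binding signal reported is, for every hexamer, its read frequency for a factor over its read frequency for the tag-only sample. Reads came from pools of yeast-expressed, GST-fused human transcription factors on glutathione beads, barcoded with DNA and mixed with that sample, which were incubated with 200 nmole of a random double-stranded 16-mer DNA library in Tris/NaCl/DTT/glycerol buffer at room temperature for 30 min. After washing, the pools were crosslinked with 0.1% formaldehyde, proximity-ligated with BsaI/T4 ligase for 1 h at 37 °C, PCR-amplified and sequenced on an Illumina NextSeq500.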
# ELK1 = biological target: T2, ELK1 (Homo sapiens, UniProt P19419 1-428); settings: protein: recombinant; tags: N-terminal GST; dsDNA, one strand shown
# T2 sequence: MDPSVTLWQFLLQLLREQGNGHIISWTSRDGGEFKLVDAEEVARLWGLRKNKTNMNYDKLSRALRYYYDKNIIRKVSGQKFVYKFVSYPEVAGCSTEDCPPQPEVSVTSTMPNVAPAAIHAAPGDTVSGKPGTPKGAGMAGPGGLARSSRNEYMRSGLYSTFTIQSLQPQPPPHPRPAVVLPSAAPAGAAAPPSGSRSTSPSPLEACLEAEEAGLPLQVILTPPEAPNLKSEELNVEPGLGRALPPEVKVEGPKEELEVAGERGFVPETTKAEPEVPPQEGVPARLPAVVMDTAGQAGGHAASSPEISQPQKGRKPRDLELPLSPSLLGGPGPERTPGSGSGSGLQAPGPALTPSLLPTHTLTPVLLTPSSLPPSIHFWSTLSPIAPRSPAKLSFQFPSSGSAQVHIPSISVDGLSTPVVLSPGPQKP
# Outline: as §1
# GABPA = biological target: T3, GABPA (Homo sapiens, UniProt Q06546 1-454); settings: protein: recombinant; tags: N-terminal GST; dsDNA, one strand shown
# T3 sequence: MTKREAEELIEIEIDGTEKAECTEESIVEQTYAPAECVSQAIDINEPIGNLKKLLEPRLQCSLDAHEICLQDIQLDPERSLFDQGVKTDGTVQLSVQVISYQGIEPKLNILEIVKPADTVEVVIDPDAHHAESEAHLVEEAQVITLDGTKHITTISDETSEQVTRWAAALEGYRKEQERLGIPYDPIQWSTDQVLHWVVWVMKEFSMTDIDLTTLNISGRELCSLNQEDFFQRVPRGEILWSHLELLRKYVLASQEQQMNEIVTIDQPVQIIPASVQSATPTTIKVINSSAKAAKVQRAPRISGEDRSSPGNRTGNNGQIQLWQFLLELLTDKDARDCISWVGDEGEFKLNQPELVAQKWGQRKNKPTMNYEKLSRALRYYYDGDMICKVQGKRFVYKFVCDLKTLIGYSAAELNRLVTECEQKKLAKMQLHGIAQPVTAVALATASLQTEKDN
# Outline: as §1
# ERG = biological target: T4, ERG (Homo sapiens, UniProt P11308 1-479); settings: protein: recombinant; tags: N-terminal GST; dsDNA, one strand shown
# T4 sequence: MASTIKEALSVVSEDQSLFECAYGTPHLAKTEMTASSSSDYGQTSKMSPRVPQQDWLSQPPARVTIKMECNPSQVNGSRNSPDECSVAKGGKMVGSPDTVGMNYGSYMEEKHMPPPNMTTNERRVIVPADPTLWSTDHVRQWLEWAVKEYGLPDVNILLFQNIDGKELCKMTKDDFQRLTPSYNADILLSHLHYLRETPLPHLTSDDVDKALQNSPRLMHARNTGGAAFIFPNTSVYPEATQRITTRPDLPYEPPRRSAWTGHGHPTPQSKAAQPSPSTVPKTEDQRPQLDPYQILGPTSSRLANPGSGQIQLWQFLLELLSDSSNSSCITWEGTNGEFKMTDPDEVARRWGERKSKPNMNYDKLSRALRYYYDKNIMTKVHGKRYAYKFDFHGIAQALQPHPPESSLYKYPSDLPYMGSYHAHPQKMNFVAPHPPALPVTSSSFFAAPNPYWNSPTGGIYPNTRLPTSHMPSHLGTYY
# Outline: as §1
# ELF1 = ELF1 (Homo sapiens, UniProt P32519 1-619); settings: protein: recombinant; tags: N-terminal GST; dsDNA, one strand shown
# Sequence of ELF1 (P32519 whole entry): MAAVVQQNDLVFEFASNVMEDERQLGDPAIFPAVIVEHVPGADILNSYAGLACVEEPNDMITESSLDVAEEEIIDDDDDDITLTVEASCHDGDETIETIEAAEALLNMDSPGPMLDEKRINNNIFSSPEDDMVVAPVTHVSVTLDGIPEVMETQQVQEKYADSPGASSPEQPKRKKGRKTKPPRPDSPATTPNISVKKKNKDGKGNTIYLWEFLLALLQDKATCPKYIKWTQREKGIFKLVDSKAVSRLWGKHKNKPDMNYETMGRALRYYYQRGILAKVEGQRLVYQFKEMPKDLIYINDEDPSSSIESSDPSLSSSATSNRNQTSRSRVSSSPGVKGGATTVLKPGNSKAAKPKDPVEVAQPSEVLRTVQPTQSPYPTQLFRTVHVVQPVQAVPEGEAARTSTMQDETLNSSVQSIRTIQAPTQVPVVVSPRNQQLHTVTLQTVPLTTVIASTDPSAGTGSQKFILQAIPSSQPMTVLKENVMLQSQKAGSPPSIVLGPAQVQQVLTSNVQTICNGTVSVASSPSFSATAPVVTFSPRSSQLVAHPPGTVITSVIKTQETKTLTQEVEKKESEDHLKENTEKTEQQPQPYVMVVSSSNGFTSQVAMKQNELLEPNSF
# Outline: as §1
# EHF = biological target: T5, EHF (Homo sapiens, UniProt Q9NZC4 1-300); settings: protein: recombinant; tags: N-terminal GST; dsDNA, one strand shown
# T5 sequence: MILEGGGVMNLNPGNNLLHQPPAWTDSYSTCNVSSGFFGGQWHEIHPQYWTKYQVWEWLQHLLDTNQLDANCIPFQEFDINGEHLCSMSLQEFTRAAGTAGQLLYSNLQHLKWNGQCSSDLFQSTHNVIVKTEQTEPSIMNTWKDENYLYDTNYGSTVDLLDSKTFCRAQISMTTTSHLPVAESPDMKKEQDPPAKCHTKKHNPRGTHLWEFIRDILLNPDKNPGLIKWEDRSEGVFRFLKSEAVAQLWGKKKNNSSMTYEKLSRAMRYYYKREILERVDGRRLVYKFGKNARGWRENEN
# Outline: as §1
# SPI1 = SPI1 (Homo sapiens, UniProt P17947 1-270); settings: protein: recombinant; tags: N-terminal GST; dsDNA, one strand shown
# Outline: as §1
# SPIB = SPIB (Homo sapiens, UniProt Q01892 1-262); settings: protein: recombinant; tags: N-terminal GST; dsDNA, one strand shown
# Sequence of SPIB (Q01892 whole entry): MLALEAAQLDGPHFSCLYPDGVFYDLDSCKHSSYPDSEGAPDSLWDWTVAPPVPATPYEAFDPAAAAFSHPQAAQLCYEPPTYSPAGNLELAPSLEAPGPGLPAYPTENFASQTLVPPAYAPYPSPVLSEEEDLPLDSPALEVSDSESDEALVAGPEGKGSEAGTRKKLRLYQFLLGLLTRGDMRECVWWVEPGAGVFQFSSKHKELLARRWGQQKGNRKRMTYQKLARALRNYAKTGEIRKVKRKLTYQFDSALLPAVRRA
# Outline: as §1
# ELK3 = biological target: T6, ELK3 (Homo sapiens, UniProt P41970 1-407); settings: protein: recombinant; tags: N-terminal GST; dsDNA, one strand shown
# T6 sequence: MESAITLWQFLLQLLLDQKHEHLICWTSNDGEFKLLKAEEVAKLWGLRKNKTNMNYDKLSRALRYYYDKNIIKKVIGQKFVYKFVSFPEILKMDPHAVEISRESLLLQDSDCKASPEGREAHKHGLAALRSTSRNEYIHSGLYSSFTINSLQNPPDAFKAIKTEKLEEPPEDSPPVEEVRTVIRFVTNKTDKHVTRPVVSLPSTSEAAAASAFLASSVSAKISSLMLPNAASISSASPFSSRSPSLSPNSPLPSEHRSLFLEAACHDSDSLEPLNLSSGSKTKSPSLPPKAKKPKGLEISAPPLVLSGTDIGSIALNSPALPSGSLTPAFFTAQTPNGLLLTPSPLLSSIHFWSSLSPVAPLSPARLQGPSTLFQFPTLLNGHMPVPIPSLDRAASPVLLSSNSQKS
# Outline: as §1
# FEV = biological target: T7, FEV (Homo sapiens, UniProt Q99581 1-238); settings: protein: recombinant; tags: N-terminal GST; dsDNA, one strand shown
# T7 sequence: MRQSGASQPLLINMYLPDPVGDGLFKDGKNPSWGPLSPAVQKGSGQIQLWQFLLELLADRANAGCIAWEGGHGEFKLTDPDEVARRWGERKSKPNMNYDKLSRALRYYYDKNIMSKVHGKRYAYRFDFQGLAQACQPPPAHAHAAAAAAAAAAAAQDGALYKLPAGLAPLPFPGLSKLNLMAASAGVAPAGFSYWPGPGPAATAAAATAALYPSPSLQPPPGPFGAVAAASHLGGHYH
# Outline: as §1
# ETV5 = ETV5 (Homo sapiens, UniProt P41161 1-510); settings: protein: recombinant; tags: N-terminal GST; dsDNA, one strand shown
# Sequence of ETV5 (P41161 whole entry): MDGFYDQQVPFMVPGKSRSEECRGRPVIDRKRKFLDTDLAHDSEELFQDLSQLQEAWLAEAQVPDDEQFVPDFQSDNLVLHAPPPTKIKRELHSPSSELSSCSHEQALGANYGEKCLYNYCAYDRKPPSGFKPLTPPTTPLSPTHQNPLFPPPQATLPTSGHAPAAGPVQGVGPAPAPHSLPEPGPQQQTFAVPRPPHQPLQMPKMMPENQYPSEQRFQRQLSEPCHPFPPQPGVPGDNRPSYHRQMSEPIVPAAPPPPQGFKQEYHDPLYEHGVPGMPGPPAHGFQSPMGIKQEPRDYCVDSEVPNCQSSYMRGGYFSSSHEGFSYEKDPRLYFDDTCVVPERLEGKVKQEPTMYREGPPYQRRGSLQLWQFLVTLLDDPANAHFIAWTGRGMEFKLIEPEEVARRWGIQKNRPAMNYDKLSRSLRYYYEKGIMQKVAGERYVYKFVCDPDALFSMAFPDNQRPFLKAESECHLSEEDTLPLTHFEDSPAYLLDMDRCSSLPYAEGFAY
# Outline: as §1
# HSF1 = HSF1 (Homo sapiens, UniProt Q00613 1-529); settings: protein: recombinant; tags: N-terminal GST; chain copies: 3; dsDNA, one strand shown
# Sequence of HSF1 (Q00613 whole entry): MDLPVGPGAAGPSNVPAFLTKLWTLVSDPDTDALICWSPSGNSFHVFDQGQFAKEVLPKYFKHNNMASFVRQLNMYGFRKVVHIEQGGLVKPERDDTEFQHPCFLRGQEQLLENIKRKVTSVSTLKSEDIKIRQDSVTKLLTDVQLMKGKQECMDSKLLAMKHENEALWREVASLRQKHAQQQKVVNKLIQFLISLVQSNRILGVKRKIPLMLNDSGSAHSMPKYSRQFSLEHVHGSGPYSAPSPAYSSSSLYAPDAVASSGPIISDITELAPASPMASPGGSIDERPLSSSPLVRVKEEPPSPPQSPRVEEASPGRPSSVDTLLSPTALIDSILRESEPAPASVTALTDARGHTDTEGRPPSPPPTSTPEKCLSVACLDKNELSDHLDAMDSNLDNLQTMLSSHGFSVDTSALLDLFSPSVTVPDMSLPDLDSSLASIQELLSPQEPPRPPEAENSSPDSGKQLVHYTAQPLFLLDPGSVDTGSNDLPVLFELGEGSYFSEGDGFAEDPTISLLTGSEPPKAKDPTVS
# Outline: as §1
# SPIC = biological target: T8, SPIC (Homo sapiens, UniProt Q8N5J4 1-248); settings: protein: recombinant; tags: N-terminal GST; dsDNA, one strand shown
# T8 sequence: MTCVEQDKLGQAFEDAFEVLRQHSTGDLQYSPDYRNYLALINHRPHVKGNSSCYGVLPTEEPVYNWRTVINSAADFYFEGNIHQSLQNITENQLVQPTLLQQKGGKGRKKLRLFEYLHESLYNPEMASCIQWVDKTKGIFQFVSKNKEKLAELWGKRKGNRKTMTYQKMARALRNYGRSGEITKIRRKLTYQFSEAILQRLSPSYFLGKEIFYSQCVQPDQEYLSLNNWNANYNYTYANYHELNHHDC
# Outline: as §1
# ELF4 = ELF4 (Homo sapiens, UniProt Q99607 1-663); settings: protein: recombinant; tags: N-terminal GST; dsDNA, one strand shown
# Sequence of ELF4 (Q99607 whole entry): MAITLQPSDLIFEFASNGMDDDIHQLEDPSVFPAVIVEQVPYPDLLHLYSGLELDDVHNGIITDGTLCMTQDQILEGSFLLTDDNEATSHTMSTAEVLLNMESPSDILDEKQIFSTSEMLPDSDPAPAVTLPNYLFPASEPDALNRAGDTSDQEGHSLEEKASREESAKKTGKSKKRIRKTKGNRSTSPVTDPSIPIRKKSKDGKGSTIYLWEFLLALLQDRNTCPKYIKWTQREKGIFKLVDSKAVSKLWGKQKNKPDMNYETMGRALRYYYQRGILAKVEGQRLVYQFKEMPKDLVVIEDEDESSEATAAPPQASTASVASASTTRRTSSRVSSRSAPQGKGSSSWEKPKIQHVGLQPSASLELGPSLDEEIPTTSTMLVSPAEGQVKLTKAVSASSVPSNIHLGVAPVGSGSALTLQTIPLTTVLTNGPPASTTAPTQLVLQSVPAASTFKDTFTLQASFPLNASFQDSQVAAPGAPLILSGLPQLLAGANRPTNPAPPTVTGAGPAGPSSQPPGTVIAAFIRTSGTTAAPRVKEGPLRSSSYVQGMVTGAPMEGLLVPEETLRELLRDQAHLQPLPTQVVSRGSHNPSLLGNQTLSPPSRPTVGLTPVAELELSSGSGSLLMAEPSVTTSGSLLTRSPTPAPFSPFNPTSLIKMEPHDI
# Outline: as §1
# ELK4 = biological target: T9, ELK4 (Homo sapiens, UniProt P28324-2 1-405); settings: protein: recombinant; tags: N-terminal GST; dsDNA, one strand shown
# T9 sequence: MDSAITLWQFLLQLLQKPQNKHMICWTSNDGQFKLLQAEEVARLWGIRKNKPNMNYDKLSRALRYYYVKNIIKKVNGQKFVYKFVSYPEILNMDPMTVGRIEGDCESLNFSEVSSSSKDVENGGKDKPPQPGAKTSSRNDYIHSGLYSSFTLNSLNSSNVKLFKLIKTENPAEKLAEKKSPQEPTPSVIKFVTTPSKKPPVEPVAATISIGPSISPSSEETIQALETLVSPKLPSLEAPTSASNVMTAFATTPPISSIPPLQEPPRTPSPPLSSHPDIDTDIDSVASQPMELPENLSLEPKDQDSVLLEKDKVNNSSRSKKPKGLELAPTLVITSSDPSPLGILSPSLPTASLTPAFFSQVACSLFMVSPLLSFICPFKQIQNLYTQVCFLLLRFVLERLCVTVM
# Outline: as §1
# ETV2 = biological target: T10, ETV2 (Homo sapiens, UniProt O00321 1-342); settings: protein: recombinant; tags: N-terminal GST; dsDNA, one strand shown
# T10 sequence: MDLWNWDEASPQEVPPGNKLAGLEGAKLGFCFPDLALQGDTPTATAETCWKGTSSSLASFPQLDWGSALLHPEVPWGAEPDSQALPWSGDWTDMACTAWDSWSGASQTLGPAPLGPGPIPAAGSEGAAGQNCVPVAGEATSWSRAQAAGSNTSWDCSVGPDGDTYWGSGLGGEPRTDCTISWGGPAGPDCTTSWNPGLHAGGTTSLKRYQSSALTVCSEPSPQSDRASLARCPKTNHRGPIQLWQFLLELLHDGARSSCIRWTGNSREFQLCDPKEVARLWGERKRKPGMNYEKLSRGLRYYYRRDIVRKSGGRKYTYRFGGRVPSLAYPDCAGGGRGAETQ
# Outline: as §1
# ELF3 = biological target: T11, ELF3 (Homo sapiens, UniProt P78545 1-371); settings: protein: recombinant; tags: N-terminal GST; dsDNA, one strand shown
# T11 sequence: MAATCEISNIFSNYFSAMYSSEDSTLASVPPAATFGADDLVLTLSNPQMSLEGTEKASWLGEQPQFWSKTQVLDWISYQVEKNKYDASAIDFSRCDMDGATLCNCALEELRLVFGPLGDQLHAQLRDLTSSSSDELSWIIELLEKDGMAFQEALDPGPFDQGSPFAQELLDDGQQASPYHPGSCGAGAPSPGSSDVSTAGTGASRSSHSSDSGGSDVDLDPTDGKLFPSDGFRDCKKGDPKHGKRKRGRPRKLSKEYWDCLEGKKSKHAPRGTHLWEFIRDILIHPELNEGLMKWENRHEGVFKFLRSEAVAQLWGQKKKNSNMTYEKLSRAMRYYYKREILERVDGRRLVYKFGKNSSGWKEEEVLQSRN
# Outline: as §1
# ETV1 = ETV1 (Homo sapiens, UniProt P50549 1-477); settings: protein: recombinant; tags: N-terminal GST; dsDNA, one strand shown
# Sequence of ETV1 (P50549 whole entry): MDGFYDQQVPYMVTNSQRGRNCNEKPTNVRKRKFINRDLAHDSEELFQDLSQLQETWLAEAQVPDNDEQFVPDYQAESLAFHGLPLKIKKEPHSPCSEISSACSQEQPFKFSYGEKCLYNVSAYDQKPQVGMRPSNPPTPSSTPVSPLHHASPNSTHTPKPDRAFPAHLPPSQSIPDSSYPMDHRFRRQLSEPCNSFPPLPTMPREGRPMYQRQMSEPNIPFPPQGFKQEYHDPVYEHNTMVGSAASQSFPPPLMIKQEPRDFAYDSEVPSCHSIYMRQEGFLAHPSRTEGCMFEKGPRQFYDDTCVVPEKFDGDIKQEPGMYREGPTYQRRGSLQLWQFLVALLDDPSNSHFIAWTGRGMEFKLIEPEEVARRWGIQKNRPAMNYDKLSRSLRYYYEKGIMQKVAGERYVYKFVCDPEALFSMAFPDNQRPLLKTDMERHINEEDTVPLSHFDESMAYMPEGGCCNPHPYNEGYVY
# Outline: as §1
sequence,measurement,setting,value
CGACCA,binding signal,FLI1,"1.2 fold enrichment (6-mer frequency, TF over GST control)"
same,binding signal,ELK1,"1.27 fold enrichment (6-mer frequency, TF over GST control)"
same,binding signal,GABPA,"1.23 fold enrichment (6-mer frequency, TF over GST control)"
same,binding signal,ERG,"1.15 fold enrichment (6-mer frequency, TF over GST control)"
same,binding signal,ELF1,"1.31 fold enrichment (6-mer frequency, TF over GST control)"
same,binding signal,EHF,"1.28 fold enrichment (6-mer frequency, TF over GST control)"
same,binding signal,SPI1,"1.24 fold enrichment (6-mer frequency, TF over GST control)"
same,binding signal,SPIB,"1.16 fold enrichment (6-mer frequency, TF over GST control)"
same,binding signal,ELK3,"1.37 fold enrichment (6-mer frequency, TF over GST control)"
same,binding signal,FEV,"1.3 fold enrichment (6-mer frequency, TF over GST control)"
same,binding signal,ETV5,"1.17 fold enrichment (6-mer frequency, TF over GST control)"
same,binding signal,HSF1,"1.14 fold enrichment (6-mer frequency, TF over GST control)"
same,binding signal,SPIC,"1.12 fold enrichment (6-mer frequency, TF over GST control)"
same,binding signal,ELF4,"1.39 fold enrichment (6-mer frequency, TF over GST control)"
same,binding signal,ELK4,"1.31 fold enrichment (6-mer frequency, TF over GST control)"
same,binding signal,ETV2,"1.35 fold enrichment (6-mer frequency, TF over GST control)"
same,binding signal,ELF3,"1.32 fold enrichment (6-mer frequency, TF over GST control)"
same,binding signal,ETV1,"1.23 fold enrichment (6-mer frequency, TF over GST control)"
